Reference: the supplement of paper PMC6555819

Tests used:
Assay in all cases: PBM binding z-score (relative to random genomic background probes); higher = stronger binding; sequences stand for … in GC…GCGATTGACAGCGTAGAATGAAGG
[1] = test system: FXR:RXRa (NR concentration 270 nM, RXRa partner concentration 90 nM)
In short: (§1)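 For binding z-scores, the reference was random background probes on custom Agilent 4×180K protein-binding microarrays. These arrays were incubated 1 h with ligand-free nuclear receptor dimers in PBS pH 7.4, 2% milk, 0.02% Triton X-100, 1 mM DTT, 0.2 mg/mL BSA and 0.4 mg/ml salmon testes DNA. Fluorescence was scanned after antibody detection of each partner (one per run) and regression-normalized.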

[2] = test system: LXRa:RXRa (NR concentration 270 nM, RXRa partner concentration 90 nM)
In short: as §1

[3] = test system: LXRa homodimer (NR concentration 270 nM)
In short: as §1

[4] = test system: LXRb:RXRa (NR concentration 270 nM, RXRa partner concentration 90 nM)
In short: as §1

[5] = test system: LXRb homodimer (NR concentration 270 nM)
In short: as §1

[6] = test system: PPARa:RXRa (NR concentration 270 nM, RXRa partner concentration 90 nM)
In short: as §1

[7] = test system: PPARg:RXRa (NR concentration 180 nM, RXRa partner concentration 90 nM)
In short: as §1

[8] = test system: PPARg:RXRa 270nM:90nM, anti-RXR (NR concentration 270 nM, RXRa partner concentration 90 nM)
In short: as §1

[9] = test system: PPARg:RXRa 30nM:10nM, anti-RXR (NR concentration 30 nM, RXRa partner concentration 10 nM)
In short: as §1

[10] = test system: PPARg:RXRa 90nM:30nM, anti-RXR (NR concentration 90 nM, RXRa partner concentration 30 nM)
In short: as §1

[11] = test system: PPARg:RXRa DBDmut IVT, anti-RXR (DBD mutation: RXRa K156A/R161A, NR concentration 270 nM, RXRa partner concentration 90 nM)
In short: as §1

[12] = test system: PPARg:RXRa IVT, anti-PPARg (NR concentration 270 nM, RXRa partner concentration 90 nM)
In short: as §1

[13] = test system: PPARg DBDmut:RXRa IVT, anti-PPARg (DBD mutation: PPARg1 K132A/R137A, NR concentration 270 nM, RXRa partner concentration 90 nM)
In short: as §1

[14] = test system: PPARg DBDmut IVT, anti-PPARg (DBD mutation: PPARg1 K132A/R137A, NR concentration 270 nM)
In short: as §1

[15] = test system: PPARg homodimer (NR concentration 180 nM)
In short: as §1

[16] = test system: PXR:RXRa (NR concentration 270 nM, RXRa partner concentration 90 nM)
In short: as §1

[17] = test system: PXR homodimer (NR concentration 270 nM)
In short: as §1

[18] = test system: RARa:RXR (NR concentration 270 nM, RXRa partner concentration 90 nM)
In short: as §1

[19] = test system: RARa homodimer (NR concentration 270 nM)
In short: as §1

[20] = test system: RARb:RXRa (NR concentration 270 nM, RXRa partner concentration 90 nM)
In short: as §1

Sequence	PBM binding z-score [1]	PBM binding z-score [2]	PBM binding z-score [3]	PBM binding z-score [4]	PBM binding z-score [5]	PBM binding z-score [6]	PBM binding z-score [7]	PBM binding z-score [8]	PBM binding z-score [9]	PBM binding z-score [10]	PBM binding z-score [11]	PBM binding z-score [12]	PBM binding z-score [13]	PBM binding z-score [14]	PBM binding z-score [15]	PBM binding z-score [16]	PBM binding z-score [17]	PBM binding z-score [18]	PBM binding z-score [19]	PBM binding z-score [20]
CTTGAAAGGTCGGTTGAGGTGAGTATACGGATAA	3.64	2.28	-0.0492	2.52	-0.354	3.43	0.512	1.27	0.216	0.942	0.154	0.996	-0.0609	0.067	0.811	3.33	0.421	2.5	-0.0411	2.97
ATACCAAGGTGATCGTGAGGACGTTGATACTAAC	0.587	0.135	-0.00187	0.0444	-0.331	-0.0562	0.622	0.0338	-0.0535	-0.287	0.171	1.03	0.678	-0.134	-0.121	0.502	0.387	1.03	0.115	0.704
AGTCAAAGTTCACTAGGTAACTTAAGATTCAGCT	5.3	5.02	3.26	3.15	1.21	4.91	6.82	6.55	3.6	5.72	2.47	4.8	2.06	1.17	1.24	4.02	2.95	3.07	1.01	4.73
AGAATGAGGTTATACGTAGATCAGGAAAGAAAGT	2.11	1.99	0.118	1.76	0.0606	3.08	2.02	1.97	0.878	1.47	4.05	2.36	1.21	0.76	0.606	1.23	0.488	1.71	0.559	1.37
TCTTGTAGATCAATAGAGGTTACGAAAGTGCGCT	1.11	3.47	0.474	2.05	0.24	2.12	0.4	1.79	2.79	2.24	1.83	1.63	0.944	0.638	0.416	3.21	0.389	2.22	0.489	1.24
GGAACGAGGGCAAAGTTGACAGCATCTGTCGACG	2.02	1.27	-0.425	1.25	-0.409	4.78	8.22	7.66	7.72	8.34	4.28	4.82	1.12	0.308	0.924	1.91	0.0135	2.66	-0.5	2.65
CCTTACGGGTCACTGACAGGTGATAGCATTTGGA	6.8	5.19	0.411	4.32	-0.315	5.68	4.86	4.97	1.83	4	3.73	3.99	0.64	-0.737	2.47	4.3	0.473	5.06	0.945	4.15
CAAACTAGGTCACCGGAAGGTTAAAGTCCGCATG	5.17	4.53	1.89	3.61	0.743	5.67	9.32	7.58	5.78	7.27	8.22	9.06	2.44	1.44	3.7	3.98	0.858	5.18	0.971	4.78
CCTACTGGGCCATCAGGTCATTCATATCAACGTT	1.41	1.28	1.89	1.61	-0.0742	2.72	2.7	3.47	1.16	2.86	4.57	4.74	0.597	0.12	1.48	1.73	1.07	1.96	0.469	2.01
AGTTACGGGTCAACGAGGTTATAGCACGCGTATA	6.05	5.15	0.781	4.47	0.793	5.63	5.57	5.55	2.17	4.38	2.76	3.97	0.585	1.05	1.48	5.12	2.21	4.6	0.766	4.16
CGTTACGGGTCAAGGTTATAGCACGGGTGGTACG	5.94	3.83	0.0546	3.09	-0.0956	5.35	4.95	4.72	1.51	3.37	2.15	3.69	0.343	-0.183	1.78	3.44	0.111	3.92	0.367	4.29
CCTACTGGGCCTAAAAGGTCATTGATGCCGATAA	4.02	4.65	4.1	4.61	0.491	4.78	1.7	3.24	0.898	2.38	0.181	1.85	-0.634	-1.2	2.99	4.85	2.21	5.06	1.56	4.02
CAAACTAGGTCTCCGGAAGGTCAAAGTCCGCATG	2.65	3.15	2.79	3.25	0.445	3.75	2.85	3.29	0.811	2.34	5.21	4.82	0.561	0.489	2.44	3.68	1.14	3.9	0.122	3.23
ATCTCTAGGTAAAGATAGTTCAGTGTATGCAAAT	0.705	4.16	0.797	0.893	0.581	1.05	0.827	0.452	0.59	0.44	1.71	1.89	0.591	1.15	1.3	1.32	0.866	1.11	0.968	0.53
CCTGCTAGGTCATGGTCAGCCAATCTACAGTATG	3.64	2.66	-0.0941	1.68	-0.0584	3.49	2.75	2.89	0.768	1.98	4.43	3.74	0.352	0.0677	1.85	1.21	-0.386	2.49	0.141	3.9
